A549 tox: kills or reduces viability of A549 cells in Nrf2 counter-screen | AID 504648 | hit rate 0.16% among 390,000 | Potency, µM (titrated, usually from 46 µM), inactives show top-dose activity change, negative = cytotoxicity, most hits filed as inhibitors | A549 ARE-Fluc cells, CellTiter-Fluor viability, 18-24 h; note: % is set by controls: 0 for no effect and ±100 for the full control effect
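Cytotoxicity counterscreen: CellTiter-Fluor fluorescence was measured in A549 ARE_Fluc cells after 18-24 h of compound exposure in a concentration series. The subsequent BugLite luminescent read reports ARE-luciferase activity.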
HepG2 tox: counter-screen for TGF-b inhibitors: cytotoxicity in HepG2 cells | HepG2 CAGA-GFP viability, ATP luminescence, 18 h | Potency, µM (doses to about 46.1 µM), for the others: top-dose activity change, negative = cytotoxicity, most hits filed as cytotoxic | hit rate 0.76% among 410,000 | AID 588856
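HepG2 CAGA-GFP cells (1000/well, DMEM with 1% FBS) received compound, then TGF-beta at 500 pg/mL final, and were incubated 18 hours at 37 degrees C. Viability was read by CellTiter-Glo luminescence. Media-only wells were set as complete cell-killing and DMSO as no toxicity.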
ATXN2 expr inh: reduces ATXN2 reporter expression in HEK-293 cells; HEK-293 ATXN2-luciferase reporter, luminescence, 24 h; Potency, µM (highest dose often 57 µM), for the others: top-dose activity change, negative = inhibition, usual class: inhibitors; hit rate 0.72% among 360,000; AID 1745845; note: % is set by controls: 0 for no effect and ±100 for the full control effect; nearly all actives have a fitted effect of over 55% in size
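qHTS (up to 57 uM final) was run with 24 h compound exposure of reporter cells at 37 °C. Each well was multiplexed: SteadyGlo luminescence measured ATXN2-luciferase expression after a fluorogenic Gly-Phe-AFC viability readout (25 uM final).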
Nrf2 block: Nrf2 pathway inhibition; A549 ARE-Fluc reporter, luciferase luminescence, 18-24 h; Potency, µM (series often up to 46 µM), inactives show at the highest dose activity change, negative = inhibition, actives largely listed as inhibitors; hit rate 2.1% among 360,000; note: % is set by controls: 0 for no effect and ±100 for the full control effect; nearly all actives have a fitted effect of over 60% in size
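A549 ARE_Fluc cells, 5000/well, 5% FBS OPTI-MEM; compounds in dose-response, 18-24 h at 37 °C/5% CO2; CellTiter-Fluor viability read (Ex 405/Em 525), then BugLite luciferase luminescence = Nrf2 activity.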
TGFb inhibitor: TGF-b pathway inhibition. HepG2 CAGA-GFP TGF-b/SMAD3 reporter, GFP fluorescence, 18 h; TGF-beta stimulated, 500 pg/mL final. Potency, µM (series often up to 46.1 µM), inactives show top-dose activity, negative = inhibition, most hits filed as inhibitors. hit rate 1.2% among 410,000; note: % is set by controls: 0 for no effect and ±100 for the full control effect; nearly all actives have a fitted effect of over 65% in size
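Cell-based qHTS in HEPG2 carrying a CAGA-GFP Smad reporter; compounds added before 500 pg/mL final TGF-beta, 18 h incubation at 37 degrees C, GFP fluorescence quantified per cell by imaging cytometry.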
S2 tox: cell viability loss in ATXN counter-screen; S2 cells (HEK-293 line with an ATXN2-luciferase reporter) viability, CellTiter-Fluor protease fluorescence, 24 h; AID 651635; Potency, µM (doses to about 56.7 µM), most hits filed as cytotoxic; hit rate 0.49% among 400,000; note: nearly all actives have a fitted effect of over 40% in size
* = called active by the depositor; i = inactive; ? = inconclusive; . = not tested or not shown; ! = not active in a repeat; [ ] = remark or other dose. Shown are actives, neighbours in structure and some others; about 3.8% of the full set was active somewhere. Calls come from the whole dose curve; as a rule, active = well fitted curve in the direction sought with a large enough effect; inconclusive = small, poorly fitted or top-dose-only effect, or another doubt; inactive = no such curve, though single readings can be large; an effect the other way counts as inactive or inconclusive. Potency is the fitted concentration of half-maximal effect.

SMILES	A549 tox	HepG2 tox	ATXN2 expr inh	Nrf2 block	TGFb inhibitor	S2 tox
O=C(Nc1ccccc1Cl)N(Cc1nc2ccccc2c(=O)[nH]1)Cc1cccs1	1%	-21%	1%	-20%	-2%	i
COc1nccnc1NS(=O)(=O)c1ccc(N=Cc2c(C)[nH]n(-c3ccc(C)c(C)c3)c2=O)cc1	-1%	10µM*	12%	14%	?	i
CCN(CC)S(=O)(=O)c1ccc(Cl)c(C(=O)NC)c1	-3%	-5%	13%	11%	-1%	i
CCOC(=O)c1c(NC(=O)c2ccc(S(=O)(=O)N(CCOC)CCOC)cc2)sc2c1CC(C)(C)NC2(C)C	-8%	-61%	.	.	11µM*	.
Cc1nc2nc(-c3ccc(F)cc3)cn2nc1C	?	-19%	.	?	0%	.
C[C@@H]1CC(=O)NN=C1c1ccc(NN=C(C#N)C#N)cc1	.	.	27µM*!	.	.	25µM*
O=C(CC1SC(N2CCCC2)=NC1=O)Nc1ccc(C(=O)N2CCN(c3cccc(Cl)c3)CC2)cc1 (stereo not given)	?	-35%	-18%	21µM*	11%	i
COC(=O)C(C)N(C(=O)c1cccc2ccccc12)c1c(C)cccc1C (stereo not given)	-11%	-1%	-13%	18µM*	4%	i
Cn1c(N)c(C(=O)CSc2nc(N)cc(N)n2)c(=O)n(C)c1=O	11%	-10%	.	9%	7%	i
COc1ccc(Br)cc1CNC(=O)CCSCc1ccc(Cl)cc1	5%	0%	.	.	-2%	.
O=C(C=Cc1cccnc1)c1ccccc1	?	-37%	?	-20%	20µM*	.
CN(C)c1cccc(C(=O)OCC(=O)Nc2nccs2)c1	1%	-5%	36%	?	-5%	i
O=C(NCCOc1ccc(Cl)cc1)c1cccc(S(=O)(=O)N2CCCC2)c1	0%	-15%	?	23µM*	-9%	i
Cc1[nH]c2ccccc2c1C(c1ccccn1)N1CCCC1 (stereo not given)	0%	-17%	35%	7%	-23%	i
Cc1ccc(COC(=O)c2cc(S(=O)(=O)N3CCOCC3)ccc2C)cc1	10%	0%	?	16µM*	-3%	i
CN(C)CCC(=O)N1C/C(=C/c2ccccc2)C(=O)/C(=C\c2ccccc2)C1	-11%	-126%	2.1µM*	?	2µM*	4.2µM*
CCN1C(C(=O)c2ccccc2)=C(OC(=O)c2ccc(OC)cc2)c2ccccc2S1(=O)=O	?	-36%	.	?	?	.
Cc1nnc(SCC(=O)Nc2sc3c(c2C#N)CCCC3)[nH]c1=O	0%	-33%	-23%	.	?	i
O=C1C=CC(=O)c2c(O)c(CO)c(CO)c(O)c21	16µM*	10µM*	?	23µM*	11µM*	?
CCC(c1nnnn1CCc1ccccc1)N(Cc1ccco1)Cc1cc2c(C)ccc(C)c2[nH]c1=O (stereo not given)	?	-6%	?	18µM*	?	i
C[C@@H](Oc1ccc2[nH]nc(C=Cc3cnn(CCO)c3)c2c1)c1c(Cl)cncc1Cl	.	.	22µM*	.	.	.
O=C(Nc1cccc(F)c1)c1cccnc1NCCc1ccccc1	-21%	3%	-8%	23µM*	?	i
O=C1CCC(C(=O)N2CCc3ccccc3C2)CN1CCCN1CCOCC1 (stereo not given)	-1%	10%	7%	12%	3%	i
CCN1CCOC(CC(=O)Nc2ccc([N+](=O)[O-])cc2)C1=O (stereo not given)	0%	20µM*	23%	1%	0%	i
Cc1cccc(CN(C(=S)Nc2c(C)cccc2C)c2cccnc2)c1	1%	-15%	-2%	1%	-6%	i
COc1ccc(CNS(=O)(=O)c2ccc3c(c2)CC(C)N3C(=O)C2CC2)cc1 (stereo not given)	-11%	-6%	-20%	?	-9%	i
